From PubChem
TWEAK Fn14 block = inhibitors of TWEAK-Fn14 signaling, primary screen, luciferase reporter cells, uHTS. inhibition, % at 10 µM. TWEAK-stimulated Fn14 reporter cells, luciferase luminescence, 8 h. 360,000 tested, 2% active. AID 1159606, 2016; in the data active = inhibition above about 50%
TROY NFkB inh = inhibitors of TROY-driven NF-kB signaling, primary screen, Q293 LMP1-TROYcd cells, NF-kB luciferase, uHTS; inhibition, % at 10 µM; 360,000 tested, 0.98% active; Q293 LMP1-TROYcd NF-kB luciferase reporter, 4 h;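 active = compounds whose plate-normalised and pattern-corrected inhibition of the luciferase reporter signal at the single screening dose is 50% or more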
LGR2 inh = inhibitors of bursicon-induced LGR2 CRE-luciferase signal, primary screen, cell-based, HEK293, CRE-luciferase reporter, bursicon stimulation; Drosophila bursicon receptor LGR2 (rickets); bursicon-stimulated, 4 h; inhibition, % at 9.99 µM; 380,000 tested, 0.35% active;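 active = drop in luminescence signal, shown as inhibition above about 50% in the replicate tests, limit read from the data, passing the limit was not always enough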;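 also: agonist challenge used bursicon conditioned medium at about half maximal strength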
HSP90 inh = HSP90 inhibitors, primary screen, cell lysate, luminescence | Heat shock protein HSP 90 (rabbit reticulocyte lysate; luciferase refolding) | Rabbit reticulocyte lysate, luciferase refolding luminescence, 3 h | inhibition, % at 5.6 µM | 290,000 tested, 0.91% active | AID 1789, 2009;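 active = inhibition above the screen-wide mean plus 3 SD, computed separately per campaign, cut at about 16% in these data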;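 also: 0% = DMSO wells and 100% = 60 µM geldanamycin wells; inhibitors lower the luminescence because luciferase stays unfolded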
HSP90 inh confirm = HSP90 inhibitors, confirmation, cell lysate, luminescence. AID 1846, 2009. shares compounds with HSP90 inh. rabbit reticulocyte lysate, luciferase refolding luminescence, 3 h. inhibition, % at 5.9 µM. 2,300 tested, 64% active; in the data active = inhibition above about 18%;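 also: 0% = vehicle wells and 100% = reference inhibitor wells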
FLuc counter = firefly luciferase inhibitors, HSP90 counter-screen, confirmation, artefact control for HSP90 inhibitor project, biochemical, luminescence, triplicate; shares compounds with HSP90 inh; purified native firefly luciferase; inhibition, % at 5.9 µM; 2,300 tested, 48% active; AID 1847, 2009;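 active = inhibition above the mean inhibition of all tested sample wells plus 3 SD, cut at about 10% in these data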;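 also: 0% = DMSO with luciferase and 100% = wells lacking luciferase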
Target sequence (P08659 whole entry, looked up): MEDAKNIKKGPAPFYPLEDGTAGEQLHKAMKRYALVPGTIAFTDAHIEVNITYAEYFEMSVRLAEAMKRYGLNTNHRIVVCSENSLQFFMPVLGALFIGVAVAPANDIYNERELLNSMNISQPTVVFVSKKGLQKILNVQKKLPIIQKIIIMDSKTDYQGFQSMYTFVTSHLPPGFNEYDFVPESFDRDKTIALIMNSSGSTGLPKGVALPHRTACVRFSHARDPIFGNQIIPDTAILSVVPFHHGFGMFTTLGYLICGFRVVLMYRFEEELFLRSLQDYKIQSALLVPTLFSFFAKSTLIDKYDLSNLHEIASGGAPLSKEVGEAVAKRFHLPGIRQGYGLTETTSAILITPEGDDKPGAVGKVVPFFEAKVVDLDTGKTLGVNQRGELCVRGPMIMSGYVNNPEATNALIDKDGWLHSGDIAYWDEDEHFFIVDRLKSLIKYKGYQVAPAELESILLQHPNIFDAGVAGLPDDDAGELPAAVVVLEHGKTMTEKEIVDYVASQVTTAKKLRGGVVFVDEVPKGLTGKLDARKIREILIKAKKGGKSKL
Starred values were filed as active, the others as inactive; ? = inconclusive; / = no result shown. This is a sample that favours compounds with a hit; in the whole collection about 2.2% have one here.

SMILES	TWEAK Fn14 block	TROY NFkB inh	LGR2 inh	HSP90 inh	HSP90 inh confirm	FLuc counter
c1c2c(cc3sc(N4CCOCC4)nc13)OCCO2	92*	55*	/	62*	85*	78*
OC[C@@H]1CN(Cc2ccccc2)C[C@H](n2cnc3c(NCc4ccc(F)cc4)ncnc32)O1	-37	-43	-37	/	/	/
Cc1cc(CC(C)C)n(-c2nc3ccccc3c(=O)n2OCc2ccccc2)n1	22	-46	/	18*	15	9.5*
CCOc1ccc(CC(=O)N/N=C/c2cccnc2)cc1	19	-22	/	0	/	/
Cc1ccc(OCC(=O)N/N=C\c2ccc(-c3cccc(C(=O)O)c3)o2)c(C)c1	-21	-70	-14	4	/	/
C(=C\c1ccc2ccccc2n1)/c1ccccc1	74*	57*	94*	35*	83*	77*
COc1cccc(N2CCN(CC(=O)C34CC5CC(CC(C5)C3)C4)CC2)c1	11	9	/	-2	/	/
O=C(N/N=C/c1cccs1)c1ccccn1	5	-23	-18	4	/	/
O=C(CN1CCOCC1)N[C@H]1CC[C@@H](CCNC(=O)C2CCC2)O[C@H]1CO	/	/	2	/	/	/
C/C(=N/Nc1ccc(C(=O)O)cc1)c1ccc(O)c(O)c1O	7	40	0	29*	54*	45*
CN1[C@H](C(=O)Nc2ccccc2)[C@@H](CO)[C@@H]2Cn3c(ccc(-c4ccc(F)cc4)c3=O)[C@@H]21	/	/	-10	/	/	/
O=C(O)c1ccc(N/N=C2/CCCc3ccccc32)cc1	4	-41	-55	18*	2	-6
O=C(c1cc(F)c(F)cc1Cl)N1CCN(CCc2ccccc2)CC1	-13	-7	5	38*	-1	-6
OC[C@H]1Nc2ccc(C#Cc3ccc(F)cc3)cc2[C@H]2[C@@H]1CCN2Cc1nccs1	/	/	-8	/	/	/
C[C@@H]1CN([C@@H](C)CO)C(=O)c2cccc(NC(=O)Nc3ccccc3)c2O[C@H]1CN(C)CC1CCCCC1	/	/	7	/	/	/
CCOC(=O)c1nc(N/N=C/c2ccccc2)sc1Br	7	-29	-4	21*	28*	-24
C[C@@H]1CN([C@@H](C)CO)S(=O)(=O)c2ccc(-c3ccncc3)cc2O[C@H]1CN(C)C(=O)c1ccc2c(c1)OCO2	/	/	-17	/	/	/
Oc1ccc(-c2csc(Nc3ccccn3)n2)cc1	6	-27	-86	21*	-2	-12
CCCc1ccc(OCc2ccc(C(=O)N/N=C/c3cccnc3)o2)cc1	-21	0	-162	36*	26*	-15
CCCCn1cnc2c(sc3nc4c(cc32)CSC(C)(C)C4)c1=O	31	38	-54	5	/	/
NC(=S)N/N=C/c1cn(-c2ccccc2)nc1-c1cccnc1	-5	-30	4	30*	1	-8
CCCCN1CNC(=S)N(CCc2ccccc2)C1	-2	9	-9	2	/	/
C=CCn1c(C)cc(C(=O)COC(=O)[C@@H](NC(=O)c2ccccc2Cl)C(C)C)c1C	54*	42	?	27*	54*	43*
CCCC(=NC(C)CC)C1=C(O)CC(c2ccccc2)CC1=O (stereo not given)	-9	-6	1	24*	6	5
CC(=O)n1c(-c2ccccc2)c(CO)c2ccccc21	-9	17	-12	1	/	/
SMILES	TWEAK Fn14 block	TROY NFkB inh	LGR2 inh	HSP90 inh	HSP90 inh confirm	FLuc counter
CNC[C@H]1OCCCC[C@@H](C)Oc2ccc(NS(=O)(=O)c3ccc(OC)cc3)cc2C(=O)N([C@H](C)CO)C[C@H]1C	/	/	-6	/	/	/
COc1cc(OC)cc(C(=O)NCC(=O)OCC(=O)Nc2cc(S(C)(=O)=O)ccc2Cl)c1	-3	16	0	27*	-11	-15
Cc1ccc(NC2=Nc3ccccc3CS2)cc1	74*	32	/	26*	48*	43*
Cc1cc2ncc(-c3ccc(Cl)cc3)cn2n1	-6	-53	-59	1	/	/
C/C(=N\Nc1ccc(Cl)c(C(=O)O)c1)c1ccc[nH]1	26	9	8	35*	22*	-5
Cc1noc(C)c1NC(=O)N(C)C[C@H]1Oc2ncc(C#CC3CC3)cc2C(=O)N([C@H](C)CO)C[C@H]1C	/	/	5	/	/	/
Cc1c(/C(O)=C2/C(=O)C(=O)N(CCN3CCOCC3)C2c2cccs2)cnn1-c1ccccc1 (stereo not given)	53*	60*	/	45*	47*	40*
c1ccc2c(C3=NNC(=NC4CC4)SC3)c[nH]c2c1	78*	36	58*	19*	61*	38*
CC(C)c1ccc(/C=C2\SC(N3CCCC3)=NC2=O)cc1	46	32	-9	19*	4	3
NC1=NS(=O)(=O)NC1c1cccc(Cl)c1 (stereo not given)	82*	1	-3	22*	-3	-6
COCCn1c(C)cc(C(=O)COC(=O)C23CC4CC(CC(O)(C4)C2)C3)c1C	76*	65*	/	35*	46*	33*
Cc1ccc(-c2cnc(-c3ccncc3)o2)cc1	-16	-39	/	-1	/	/
COc1cc(/C=C2\CC(C(C)(C)C)C/C(=C\c3cc(OC)c(OC)c(OC)c3)C2=O)cc(OC)c1OC (stereo not given)	64*	12	42	19*	20*	-5
COc1ccccc1N1CCN(C(=S)Nc2ccccc2)CC1	-7	19	-13	4	/	/
Cc1noc(C)c1NC(=O)Nc1ccc2c(c1)C(=O)N([C@@H](C)CO)C[C@@H](C)[C@@H](CN(C)S(=O)(=O)c1ccc(Cl)cc1)OCCCC[C@H](C)O2	/	/	-4	/	/	/
Cc1nc(SCc2nc3ccc(Cl)cc3[nH]2)c2oc3ccccc3c2n1	-13	17	/	/	/	/
Cc1nnsc1S(=O)c1ccc(F)cc1 (stereo not given)	18	-15	5	24*	-6	-11
C[C@@H](C(=O)Nc1ccc2c(c1)OCCO2)n1c(=O)[nH]c2ccccc2c1=O	94*	84*	16	54*	66*	69*
O=C(NCc1ccccc1)c1cccc(COc2ccc3c(c2)CCC3)c1	3	-54	25	36*	45*	45*
Cc1cccc(NC(=O)Nc2ccccc2)n1	39	-55	-67	-5	/	/
CC1CCCN(C(=O)CSc2nnc(-c3c[nH]c4ccccc34)o2)C1 (stereo not given)	-13	-32	-3	38*	-5	-17
CCOC(=O)c1cc(-c2ccccc2)sc1NC(=O)C(C)N1C(=O)NC(C)(c2ccc(Cl)cc2)C1=O (stereo not given)	-1	2	/	18*	9	-6
O=Cc1ccc(-c2ccc(C(=O)O)cc2)o1	-3	-3	4	17*	10	1
